A selection: hits, their analogues and other compounds. The true share with any hit is near 20%.
CHX counter – counter-screen for Shiga toxin inhibitors: cycloheximide protein synthesis inhibition | cell reporter, cycloheximide protein synthesis inhibition counterscreen | max response, % | 300,000 compounds, 12% hits | AID 2314; in the data active means max response mostly above about 13%, no sharp cut-off; inactive means mostly below about 14%; further: read at 38.3 µM for the half of the compounds with a filed dose
Shiga toxin inh – blocks Shiga toxin action in Vero cells; Vero cells, Shiga toxin protein synthesis inhibition reporter; inhibition, % at 38.7 µM; 290,000 compounds, 9.2% hits; in the data active means inhibition mostly above about 28%, no sharp cut-off; inactive means mostly below about 43%
Pf growth 48h – P. falciparum growth inhibition at 48 hours (one generation) | P. falciparum luciferase growth in erythrocytes, 48 h | Potency, µM (top dose mostly 28.7 µM), hits mostly inhibitors | 310,000 compounds, 5.9% hits | AID 504832
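Luminescence readout; reporter = integrated firefly luciferase in P. falciparum. RBC culture at 2% hematocrit, 0.1% parasitemia final, 37 C/5% CO2; decreased signal taken as growth inhibition.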
Pf growth 96h – P. falciparum growth inhibition at 96 hour, primary screen for plastid delayed-death inhibitors | P. falciparum luciferase reporter growth, 96 h | Potency, µM (series often up to 28.7 µM), most hits filed as inhibitors | 320,000 compounds, 6.9% hits
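Erythrocytes infected with luciferase-expressing P. falciparum were dispensed at 2% hematocrit and 0.05% parasitemia (final), then incubated with compounds 96 hours at 37 C in 5% CO2. Luminescence after detection reagent addition reported growth.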
HCMV inh – blocks human cytomegalovirus replication. HFF cells, HCMV-luciferase reporter, 72 h; active compounds read low. activity change, negative = inhibition, % at 57.5 µM. 410,000 compounds, 4.5% hits. AID 1259415; in the data active means activity change below about -60%; inconclusive means no clear call, values can overlap the other calls; inactive means above about -39%
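Two compound doses tested in HFFs infected with HCMV-luciferase, MOI 1 PFU/cell, 72 h at 37C. Lysate luminescence read with OneGlo; data normalized against buffer-only and 10uM Salinomycin inhibitor controls.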
Numbers stand for hits; ! = not confirmed by another sample; [ ] = another dose, or the depositor's remark. Unless noted, the call rests on the fitted dose curve; in most records, active means well fitted inhibition curve with a large enough effect; inconclusive means small, poorly fitted or top-dose-only effect, or another doubt; inactive means no such curve, though single readings can be large or run the other way.

Screening CCCOc1ccc(/C=N/Nc2cc(N3CCOCC3)ncn2)c(O)c1 returned CHX counter inactive, Shiga toxin inh inactive, Pf growth 48h 2.1µM, Pf growth 96h inactive and HCMV inh -101.
Cc1cc(C)n(-c2ccc(C(=O)NCC(c3ccco3)N3CCCC3)cc2)n1 (configuration not stated) was read as Pf growth 48h inconclusive, Pf growth 96h 5.2µM and HCMV inh inactive.
Oc1ccc(-c2ccccc2)cc1CN1CCCCCC1 was read as CHX counter inactive, Shiga toxin inh inactive, Pf growth 48h 0.66µM, Pf growth 96h inconclusive and HCMV inh inactive.
CCCNC(=O)CCn1nc(-c2ccc(C)cc2)c2ccccc2c1=O was read as CHX counter inactive, Shiga toxin inh inactive, Pf growth 48h inactive[0.00184 µM], Pf growth 96h inactive and HCMV inh -65!.
For COc1ccc(NC(=O)COCC(=O)Nc2ccc(C)cc2)cc1 the results were CHX counter inactive, Shiga toxin inh inactive, Pf growth 48h inactive, Pf growth 96h inconclusive and HCMV inh inactive.
For CC1(OC(=O)C2CCCC2)C(=O)C=C2C=C(c3ccsc3)N(Cc3ccccc3)C=C2C1=O (configuration not stated) the results were CHX counter inactive, Shiga toxin inh inactive, Pf growth 48h 11.7µM, Pf growth 96h inconclusive and HCMV inh inactive.
`O=C(Nc1ccc(Br)cn1)c1ccc2nccnc2c1` gave HCMV inh inactive.
Screening N#CC1=C(c2ccc(-c3ccccc3)cc2)COC1=O returned CHX counter inactive, Shiga toxin inh inactive, Pf growth 48h inactive, Pf growth 96h inactive and HCMV inh inactive.
CC(Oc1ccccc1)C(=O)N=C1SC2CS(=O)(=O)CC2N1c1ccccc1 (configuration not stated) was read as CHX counter inactive, Shiga toxin inh inactive, Pf growth 48h inactive, Pf growth 96h inactive and HCMV inh inactive.
Screening Cc1cc(CN2CCN(CC(=O)Nc3cc(Cl)ccc3-n3cncn3)CC2)no1 returned Pf growth 48h 2.1µM, Pf growth 96h 2.1µM and HCMV inh inactive.
For O=C(Nc1cccc(-c2nc3cccnc3s2)c1)c1cccc(Br)c1 the results were HCMV inh -67.
CC(CN(C)C)CN1c2ccccc2Sc2ccccc21 (configuration not stated) was read as Pf growth 48h 13µM, Pf growth 96h inconclusive and HCMV inh inconclusive.
Cc1cccn2c(=O)c3cc(C(=O)NCC4CCCO4)c(=N)n(CC4CCCO4)c3nc12 (configuration not stated) was read as CHX counter inactive, Shiga toxin inh inactive, Pf growth 48h inactive, Pf growth 96h inactive and HCMV inh -70.
For O=C(c1ccco1)N(Cc1cccnc1)c1nc2ccc(F)cc2s1 the results were HCMV inh inactive.
Cc1cc2nc3c(=O)[nH]c(=O)nc-3n(CC(O)C(O)C(O)COP(=O)(O)O)c2cc1C (configuration not stated) was read as CHX counter inactive, Shiga toxin inh inactive, Pf growth 48h inconclusive and Pf growth 96h inconclusive.
`CCC(=O)Nc1ccc(Cl)c(NC(=S)NC(=O)c2cc3ccccc3o2)c1` gave CHX counter 52, Shiga toxin inh 72, Pf growth 48h inactive, Pf growth 96h inactive and HCMV inh inactive.
`COc1cc(OC)cc(C(=O)NCc2ccc3[nH]c(C)cc3c2)c1` gave CHX counter inactive, Shiga toxin inh inactive, Pf growth 48h 9.28µM, Pf growth 96h 18.5µM and HCMV inh inactive.
Screening CCc1ccc(CNC(=O)C(=O)NCC2CCCO2)cc1 (configuration not stated) returned CHX counter inactive, Shiga toxin inh inactive, Pf growth 48h inactive, Pf growth 96h inactive and HCMV inh inconclusive.
`CC(C)Oc1ccc(CNC(=O)c2ccc3c(c2)N(C)C(=O)C2CCCCN32)cc1` (configuration not stated) gave HCMV inh inactive.
COCC1CCCCN1Cc1cn[nH]c1-c1ccc2cc(OC)ccc2c1 (configuration not stated) was read as CHX counter 19, Shiga toxin inh 32, Pf growth 48h inactive, Pf growth 96h inactive and HCMV inh inactive.
`CC(=O)N1CCN(c2ccc(NC(=O)c3ccc(OCc4ccccc4)cc3)cc2)CC1` gave CHX counter inactive, Shiga toxin inh inactive, Pf growth 48h inconclusive, Pf growth 96h inactive and HCMV inh inactive.
CCN(CC)S(=O)(=O)c1cccc(C(=O)Nc2cccc(C)c2)c1 was read as CHX counter 27, Shiga toxin inh inactive, Pf growth 96h inactive and HCMV inh inactive.
For CC(Sc1nnc(-c2ccccc2)c(-c2ccccc2)n1)C(=O)N1CCc2ccccc21 (configuration not stated) the results were CHX counter inactive, Shiga toxin inh inactive, Pf growth 48h inactive, Pf growth 96h 7.4µM and HCMV inh inactive.
Screening CCC(C)c1ccc2oc(-c3ccc(NC(=O)c4ncn[nH]4)cc3)nc2c1 (configuration not stated) returned CHX counter inactive, Shiga toxin inh 41, Pf growth 48h inconclusive and HCMV inh inactive.
Screening CCc1c(C)[nH]c2nc3ccccc3n2c1=O returned CHX counter inactive, Shiga toxin inh inactive, Pf growth 96h inconclusive and HCMV inh inactive.
C[C@H]1CN([C@@H](C)CO)C(=O)CCCn2nncc2CO[C@H]1CN(C)C(=O)c1cc(-c2ccccc2)on1 was read as HCMV inh inactive.
O=C(c1cc(-c2ccncc2)nc2ccc(Cl)cc12)N1CCN(C(=O)C2CCCO2)CC1 (configuration not stated) was read as CHX counter inactive, Shiga toxin inh inactive, Pf growth 48h inactive, Pf growth 96h inactive and HCMV inh inactive.
For CCC(C)[C@H](NS(=O)(=O)c1ccc(C)cc1)C(=O)N1CCC(C(=O)N2CCC(C(N)=O)CC2)CC1 (some centres not stated) the results were CHX counter inactive, Shiga toxin inh inactive, Pf growth 48h inactive, Pf growth 96h inactive and HCMV inh inactive.
For Cc1cccc(C)c1NC(=O)CN(C)C(=O)CC1Sc2ccccc2NC1=O (configuration not stated) the results were Pf growth 48h inactive, Pf growth 96h inactive and HCMV inh inactive.
Screening NC(CSC1(c2ccc(Cl)cc2)c2ccccc2-c2ccccc21)C(=O)O (configuration not stated) returned HCMV inh inactive.
For CCOC(=O)Cn1c(-c2nonc2NC(=O)c2ccccc2F)nc2ccccc21 the results were CHX counter inactive, Shiga toxin inh inactive and HCMV inh -98.
`Cc1ccc(/C=C/C(=O)N2CCc3ccccc32)o1` gave CHX counter 50, Shiga toxin inh 103, Pf growth 48h inactive, Pf growth 96h inactive and HCMV inh inactive.
For CCc1cc[n+](-c2nc3ccccc3nc2[N-]S(=O)(=O)c2ccc(Br)s2)cc1 the results were CHX counter 13.0, Shiga toxin inh inactive, Pf growth 48h inactive, Pf growth 96h inconclusive and HCMV inh inactive.
